This note sets out measurements from PubChem BioAssay.

What is called inhibition is the change of the read-out against control, counted positive when it falls.

Assay [1] in a line: antimalarial activity against Dd2 strain (AID 2302;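 active means growth inhibition above 50% at the single 2 µM test dose, taken to imply half-maximal potency below 2 µM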;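 further: 0% = DMSO untreated growth and 100% = chloroquine plus artemisinin killed control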). Conditions: P. falciparum Dd2 in RBCs, LDH growth readout, 72 h; at 2 µM; active compounds read high.
Assay [2] can be described thus: HepG2 cytotoxicity, primary screen, cytotoxicity control for P. falciparum antimalarial project, cell-based, ATP luminescence (AID 2303;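 active means inhibition above 50%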;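 further: 0% = DMSO wells and 100% = digitonin-killed cells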). The conditions noted are these: HepG2 viability, 24-48 h, at 10 µM, active compounds read high.
The target in assay [3] is L-lactate dehydrogenase (Plasmodium falciparum (isolate CDC / Honduras)) (UniProt Q27743). The experiment in a line: PfLDH activity inhibition – cell lysate, 3D7 strain, counter-screen for P. falciparum growth inhibition project (AID 2304).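 Further: 0% = vehicle and 100% = reference inhibitor.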 Conditions: P. falciparum 3D7 crude extract, LDH APAD/NBT absorbance; at 2 µM; active compounds read high. (In general: The purpose of a counterscreen is to sort out artefacts and off-target activity.)

Assay [4] in a line: inhibition of 3D7 malaria parasite growth – strain 3D7 (AID 2306).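 Further: 0% = DMSO wells and 100% = chloroquine plus artemisinin control wells.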 Conditions: P. falciparum 3D7 erythrocytic growth, LDH absorbance, 72 h; at 2 µM; active compounds read high.
For assay [5], the target named is Calcium-dependent protein kinase 1 (Plasmodium falciparum (isolate 3D7)) (UniProt P62344). The experiment in a line: PfCDPK1 kinase inhibitors, biochemical, TCAMS library (AID 1159585; cut-off not given, nearly all actives have IC50 up to about 0.98 µM;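 further: inhibitors leave more ATP so luminescence rises with inhibition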). The conditions noted are these: recombinant PfCDPK1, Kinase-Glo ATP depletion luminescence. On the technique in general: Kinase-Glo reads ATP consumption through a luciferase reaction.

The target of assay [6] is Plasmodium falciparum protein kinase 6 (PK6, PF3D7_1337100) (UniProt Q8IDW1). As to the kind of experiment: PfPK6 kinase inhibitors, biochemical, TCAMS library (AID 1159586). Conditions: recombinant PfPK6, Kinase-Glo ATP depletion luminescence.
Assay [7] has as its target Protein kinase 7 (PK7), Plasmodium falciparum 3D7 (PF3D7_0213400) (UniProt Q7YTF7). As to the kind of experiment: inhibition of Plasmodium PK7 catalytic activity – biochemical, TCAMS antimalarial set, Kinase-Glo luminescence (AID 1159587). Conditions: recombinant PfPK7, Kinase-Glo ATP depletion luminescence.
The target of assay [8] is Calcium-dependent protein kinase 4 (Plasmodium falciparum (isolate 3D7)) (UniProt Q8IBS5). The experiment in a line: PfCDPK4 kinase inhibitors, biochemical, TCAMS library (AID 1159588; cut-off not given, nearly all actives have IC50 up to about 0.91 µM). The conditions noted are these: recombinant PfCDPK4, Kinase-Glo ATP depletion luminescence.

Where “and” joins values, the source holds several entries; their conditions need not be identical. Identical values can stand only once. Values without a mark were called inactive. For some assays here: Results with a measured potency or affinity are listed apart. Calls of active or inactive are those of the source. Unless noted, how the calls were made is not given here.

Calcium-dependent protein kinase 4 (Plasmodium falciparum (isolate 3D7)), sequence (Q8IBS5 whole entry, looked up): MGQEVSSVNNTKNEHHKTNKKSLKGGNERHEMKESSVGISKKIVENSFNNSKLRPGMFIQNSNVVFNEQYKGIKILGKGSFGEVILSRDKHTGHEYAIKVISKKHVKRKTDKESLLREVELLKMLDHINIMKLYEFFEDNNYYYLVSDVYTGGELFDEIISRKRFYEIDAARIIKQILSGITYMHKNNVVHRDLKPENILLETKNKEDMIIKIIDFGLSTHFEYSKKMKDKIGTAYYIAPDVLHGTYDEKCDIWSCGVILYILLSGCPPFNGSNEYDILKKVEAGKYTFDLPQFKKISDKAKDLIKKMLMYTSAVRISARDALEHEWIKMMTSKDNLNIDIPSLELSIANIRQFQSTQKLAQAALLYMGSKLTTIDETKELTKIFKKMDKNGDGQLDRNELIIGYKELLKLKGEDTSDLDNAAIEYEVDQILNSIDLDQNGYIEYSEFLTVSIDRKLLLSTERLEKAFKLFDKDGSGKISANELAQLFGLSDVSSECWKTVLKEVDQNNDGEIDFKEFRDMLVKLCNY
Calcium-dependent protein kinase 1 (Plasmodium falciparum (isolate 3D7)), sequence (P62344 whole entry, looked up): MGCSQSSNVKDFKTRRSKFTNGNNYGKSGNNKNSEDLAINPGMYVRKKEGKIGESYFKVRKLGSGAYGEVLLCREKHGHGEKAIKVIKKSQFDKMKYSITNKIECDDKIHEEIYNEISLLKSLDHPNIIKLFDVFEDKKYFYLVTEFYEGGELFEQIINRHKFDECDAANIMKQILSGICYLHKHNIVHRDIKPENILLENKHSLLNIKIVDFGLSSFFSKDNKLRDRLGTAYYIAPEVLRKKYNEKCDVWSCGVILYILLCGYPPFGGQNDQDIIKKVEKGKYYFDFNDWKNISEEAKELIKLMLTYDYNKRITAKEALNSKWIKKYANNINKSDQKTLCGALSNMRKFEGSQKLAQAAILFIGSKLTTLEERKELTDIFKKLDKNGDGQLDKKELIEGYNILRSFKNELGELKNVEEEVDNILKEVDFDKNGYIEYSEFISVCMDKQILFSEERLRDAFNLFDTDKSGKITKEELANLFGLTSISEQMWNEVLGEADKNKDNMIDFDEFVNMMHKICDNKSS
Plasmodium falciparum protein kinase 6 (PK6, PF3D7_1337100), sequence (Q8IDW1 1-305): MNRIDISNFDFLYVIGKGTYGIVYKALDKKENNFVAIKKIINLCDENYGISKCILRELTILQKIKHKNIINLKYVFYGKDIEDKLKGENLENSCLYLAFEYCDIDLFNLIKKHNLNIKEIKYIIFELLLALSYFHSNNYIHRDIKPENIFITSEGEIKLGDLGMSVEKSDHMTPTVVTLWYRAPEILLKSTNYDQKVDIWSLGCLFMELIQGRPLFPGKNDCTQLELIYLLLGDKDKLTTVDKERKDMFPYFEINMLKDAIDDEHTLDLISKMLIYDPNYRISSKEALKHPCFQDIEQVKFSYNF
L-lactate dehydrogenase (Plasmodium falciparum (isolate CDC / Honduras)), sequence (Q27743 whole entry, looked up): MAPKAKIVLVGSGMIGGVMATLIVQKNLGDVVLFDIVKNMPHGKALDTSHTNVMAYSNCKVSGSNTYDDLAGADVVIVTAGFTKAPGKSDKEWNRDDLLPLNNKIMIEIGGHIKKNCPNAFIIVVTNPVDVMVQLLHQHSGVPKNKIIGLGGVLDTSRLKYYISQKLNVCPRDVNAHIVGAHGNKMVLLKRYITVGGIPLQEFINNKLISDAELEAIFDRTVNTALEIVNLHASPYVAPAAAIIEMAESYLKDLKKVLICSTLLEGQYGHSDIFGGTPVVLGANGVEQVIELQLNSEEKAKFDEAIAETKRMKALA
Protein kinase 7 (PK7), Plasmodium falciparum 3D7 (PF3D7_0213400), sequence (Q7YTF7 1-343): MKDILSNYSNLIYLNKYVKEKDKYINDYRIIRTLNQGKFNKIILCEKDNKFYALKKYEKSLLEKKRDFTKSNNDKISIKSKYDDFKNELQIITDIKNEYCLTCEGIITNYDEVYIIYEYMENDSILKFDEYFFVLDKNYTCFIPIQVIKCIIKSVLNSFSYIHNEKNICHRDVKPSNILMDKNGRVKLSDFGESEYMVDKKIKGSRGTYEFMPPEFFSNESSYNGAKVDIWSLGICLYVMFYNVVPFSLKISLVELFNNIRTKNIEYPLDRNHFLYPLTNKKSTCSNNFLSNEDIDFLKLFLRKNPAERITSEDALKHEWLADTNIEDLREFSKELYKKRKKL

On to `O=C(NC1CCC(CN2CCC(c3c[nH]c4ccccc34)CC2)CC1)NC12CC3CC(CC(C3)C1)C2` (stereo unspecified), for which the growth inhibition in assay [1] was 46%; in assay [4], 96% (active). In addition, the values for the inhibition in assay [2] and in assay [3] were 37% and 7%, respectively. In addition, the result in assay [5], in assay [6], in assay [7] and in assay [8] was inactive.
In the case of `CC[C@H]1CN2CC[C@H]1C[C@@H]2[C@H](O)c1ccnc2ccc(O)cc12`, the values for the growth inhibition in assay [1] and in assay [4] were -4% and 94% (active), respectively. Besides, the inhibition was -3% in assay [2] and -2% in assay [3]. Moreover, the outcome in assay [5], in assay [6], in assay [7] and in assay [8] was inactive.
For the compound `Cc1cc(C)c(CC(C)NCC(O)c2cccc(C(F)(F)F)c2)c(C)c1` (stereo unspecified), the growth inhibition is 99% (active) in assay [1] and 100% (active) in assay [4]. Besides, the inhibition was 0% in assay [2] and 5% in assay [3]. The outcome in assay [5], in assay [6], in assay [7] and in assay [8] was inactive.
As for `O=C(/C=C/c1ccc(Cl)c(Cl)c1)N1CCC(CN2CCC(c3c[nH]c4cc5c(cc34)OCO5)CC2)CC1`, the growth inhibition in assay [1] is 75% (active); in assay [4] it was 102% (active). Moreover, the inhibition in assay [2] was 41%; in assay [3] it was -2%. Moreover, the outcome in assay [5], in assay [6], in assay [7] and in assay [8] was inactive.
For the compound `COC(=O)c1ccc(CC(C)NCC(O)c2cccc(Br)c2)cc1` (stereo unspecified), the growth inhibition in assay [1] was 88% (active); in assay [4] it was 99% (active). Moreover, the inhibition in assay [2] is -6%; in assay [3] it was -2%. Also, the result in assay [5], in assay [6], in assay [7] and in assay [8] was inactive.
As for `CC(=O)Nc1ccc(CN2CCC(N(C)c3cc(NC(=O)c4cccs4)ccn3)CC2)cc1`, the figures for the growth inhibition in assay [1] and in assay [4] were 43% and 101% (active), respectively. For the same compound, the inhibition in assay [2] is -1%; in assay [3] it was 2%. In addition, the outcome in assay [5], in assay [6], in assay [7] and in assay [8] was inactive.
Turning to `COc1ccc2[nH]cc(C3=CCN(C[C@H]4C[C@@H]4C(=O)c4ccccc4)CC3)c2n1`, the growth inhibition was 93% (active) in assay [1] and 95% (active) in assay [4]. In addition, the values for the inhibition in assay [2] and in assay [3] were 22% and -8%, respectively. For the same compound, the outcome in assay [5], in assay [6], in assay [7] and in assay [8] was inactive.
In the case of `CC[C@H]1CN2CC[C@@H]1C[C@H]2[C@H](O)c1ccnc2ccc(OC)cc12`, the growth inhibition in assay [1] is 61% (active); in assay [4] it was 100% (active). The inhibition in assay [2] was -8%; in assay [3] it was -4%. The result in assay [5], in assay [6], in assay [7] and in assay [8] was inactive.
For `C#CCN1CCC2=C(C1)c1c(O)cc(C(C)CCCc3ccc(F)cc3)cc1OC2(C)C` (stereo unspecified), the values for the growth inhibition in assay [1] and in assay [4] were 90% (active) and 98% (active), respectively. Moreover, the inhibition in assay [2] was 1%; in assay [3] it was 5%. Also, the result in assay [5], in assay [6], in assay [7] and in assay [8] was inactive.
In the case of `CN1[C@@H]2CC[C@H]1c1cc(NC(=O)c3cc(-c4ccc(Cl)cc4)cs3)ccc12`, the growth inhibition in assay [1] is 35%; in assay [4] it was 90% (active). Besides, the inhibition was 62% (active) in assay [2] and -2% in assay [3]. The result in assay [5], in assay [6], in assay [7] and in assay [8] was inactive.
In the case of `COc1cccc(C(=O)C2CC2CN2CC=C(c3c(C)[nH]c4ccccc34)CC2)c1` (stereo unspecified), the growth inhibition is 87% (active) in assay [1] and 92% (active) in assay [4]. The figures for the inhibition in assay [2] and in assay [3] were 13% and -8%, respectively. Further, the outcome in assay [5], in assay [6], in assay [7] and in assay [8] was inactive.
For the compound `Cc1ccc(CC(C)NCC(O)c2cccc([N+](=O)[O-])c2)cc1` (stereo unspecified), the growth inhibition is 85% (active) in assay [1] and 97% (active) in assay [4]. Besides, the inhibition is -6% in assay [2] and -2% in assay [3]. Also, the outcome in assay [5], in assay [6], in assay [7] and in assay [8] was inactive.
In the case of `NCc1cccc(-c2cccc(CN(C(=O)Nc3ccccc3)C3CCN(Cc4ccccc4)CC3)c2)c1`, the results for the growth inhibition in assay [1] and in assay [4] were 8% and 99% (active), respectively. Besides, the inhibition in assay [2] is 3%; in assay [3], -2%. Moreover, the result in assay [5], in assay [6], in assay [7] and in assay [8] was inactive.
In the case of `CN(c1ccc(NC(=O)CCOc2ccccc2)cc1)C1CCN(Cc2cccc(O)c2)CC1`, the values for the growth inhibition in assay [1] and in assay [4] were -1% and 89% (active), respectively. Also, the inhibition in assay [2] is 18%; in assay [3], 3%. Also, the result in assay [5], in assay [6], in assay [7] and in assay [8] was inactive.
With `Cc1ccc(CC(C)NCC(O)c2cccc(Cl)c2)cc1F` (stereo unspecified), the results for the growth inhibition in assay [1] and in assay [4] were 88% (active) and 95% (active), respectively. Besides, the values for the inhibition in assay [2] and in assay [3] were 1% and -2%, respectively. Moreover, the outcome in assay [5], in assay [6], in assay [7] and in assay [8] was inactive.
Turning to `Oc1ccc2[nH]cc(C3=CCN(CCc4ccccc4)CC3)c2c1`, the growth inhibition in assay [1] was 60% (active); in assay [4], 96% (active). Besides, the inhibition is 11% in assay [2] and 3% in assay [3]. The outcome in assay [5], in assay [6], in assay [7] and in assay [8] was inactive.
`Cc1ccc(CC(C)NCC(O)c2cccc(C(F)(F)F)c2)cc1F` (stereo unspecified): the figures for the growth inhibition in assay [1] and in assay [4] were 91% (active) and 97% (active), respectively. The inhibition in assay [2] is 15%; in assay [3] it was 3%. Besides, the result in assay [5], in assay [6], in assay [7] and in assay [8] was inactive.
On to `Cn1c(C2C[C@H]3CC[C@H](C2)N3CC2CCC(NC(=O)/C=C/c3ccc(Cl)c(Cl)c3)CC2)nc2ccccc21` (stereo partly specified), for which the results for the growth inhibition in assay [1] and in assay [4] were 51% (active) and 100% (active), respectively. For the same compound, the values for the inhibition in assay [2] and in assay [3] were 50% (active) and 4%, respectively. Moreover, the result in assay [5], in assay [6], in assay [7] and in assay [8] was inactive.
Regarding `O=C(/C=C/c1cccc(Cl)c1)NC1CCC(CN2CCC(c3c[nH]c4ccccc34)CC2)CC1` (stereo unspecified), the growth inhibition was 55% (active) and 82% (active) in assay [1]; 100% (active) and 101% (active) in assay [4]. For the same compound, the inhibition in assay [2] is 35% and 42%; in assay [3] it was 0%. Also, the outcome in assay [5], in assay [6], in assay [7] and in assay [8] was inactive.
`CC(C)CNCc1cccc(-c2ccc(CN(C(=O)c3cccs3)C3CCN(Cc4ccccc4)CC3)cc2)c1`: the values for the growth inhibition in assay [1] and in assay [4] were 40% and 85% (active), respectively. Further, the results for the inhibition in assay [2] and in assay [3] were 22% and 3%, respectively. For the same compound, the result in assay [5], in assay [6], in assay [7] and in assay [8] was inactive.
As for `CC[C@H]1CN2CC[C@H]1C[C@H]2[C@H](O)c1cc(-c2ccc(C)cc2)nc2ccc(OC)cc12`, the growth inhibition in assay [1] and in assay [4] was 99% (active) throughout. The inhibition in assay [2] was 22%; in assay [3], 6%. Further, the outcome in assay [5], in assay [6], in assay [7] and in assay [8] was inactive.
For `CNCCc1c(O)ccc2ccccc12`, the figures for the growth inhibition in assay [1] and in assay [4] were -1% and 94% (active), respectively. For the same compound, the inhibition in assay [2] is 6%; in assay [3], 2%. Besides, the outcome in assay [5], in assay [6], in assay [7] and in assay [8] was inactive.
